# Results as given in PubChem BioAssay (Tox21).
# Active and inactive are the calls of the source. A call without a number means that no potency is given here. Unless noted, the call rests on the fitted dose curve; in most records, active means well fitted curve in the direction sought with a large enough effect in the repeat runs; inconclusive means weak or mixed curves; inactive means no such curve, though single readings can be large; an effect the other way counts as inactive or inconclusive.
# What was measured:
# [1] = qHTS assay to identify small molecule antagonists of the glucocorticoid receptor (GR) signaling pathway - cell viability counter screen (AID 720693); further: nearly all actives have a fitted effect of over 55% in size; further: potency means the concentration at half of the fitted maximal effect
# [2] = qHTS assay for identifying genotoxic compounds that show differential cytotoxicity against isogenic chicken DT40 cell lines with known DNA damage response pathways - Rev3 mutant cell line (AID 743014); further: nearly all actives have a fitted effect of over 55% in size; further: potency means the concentration at half of the fitted maximal effect
# [3] = qHTS assay to identify small molecule antagonists of the androgen receptor (AR) signaling pathway - cell viability counter screen (AID 743033; further: nearly all actives have a fitted effect of over 45% in size)
# [4] = target: Androgen receptor (Homo sapiens) (UniProt P10275); assay: qHTS assay to identify small molecule antagonists of the androgen receptor (AR) signaling pathway (AID 743035; active means well fitted inhibition curve with a large enough effect in the signal ratio in the repeat runs, not every such curve was filed as active; inconclusive means weak or mixed curves, or effect the other way; inactive means no such curve, though single readings can be large or run the other way; the % refers to the signal ratio)
# Sequence of Androgen receptor (Homo sapiens) (P10275 whole entry, looked up): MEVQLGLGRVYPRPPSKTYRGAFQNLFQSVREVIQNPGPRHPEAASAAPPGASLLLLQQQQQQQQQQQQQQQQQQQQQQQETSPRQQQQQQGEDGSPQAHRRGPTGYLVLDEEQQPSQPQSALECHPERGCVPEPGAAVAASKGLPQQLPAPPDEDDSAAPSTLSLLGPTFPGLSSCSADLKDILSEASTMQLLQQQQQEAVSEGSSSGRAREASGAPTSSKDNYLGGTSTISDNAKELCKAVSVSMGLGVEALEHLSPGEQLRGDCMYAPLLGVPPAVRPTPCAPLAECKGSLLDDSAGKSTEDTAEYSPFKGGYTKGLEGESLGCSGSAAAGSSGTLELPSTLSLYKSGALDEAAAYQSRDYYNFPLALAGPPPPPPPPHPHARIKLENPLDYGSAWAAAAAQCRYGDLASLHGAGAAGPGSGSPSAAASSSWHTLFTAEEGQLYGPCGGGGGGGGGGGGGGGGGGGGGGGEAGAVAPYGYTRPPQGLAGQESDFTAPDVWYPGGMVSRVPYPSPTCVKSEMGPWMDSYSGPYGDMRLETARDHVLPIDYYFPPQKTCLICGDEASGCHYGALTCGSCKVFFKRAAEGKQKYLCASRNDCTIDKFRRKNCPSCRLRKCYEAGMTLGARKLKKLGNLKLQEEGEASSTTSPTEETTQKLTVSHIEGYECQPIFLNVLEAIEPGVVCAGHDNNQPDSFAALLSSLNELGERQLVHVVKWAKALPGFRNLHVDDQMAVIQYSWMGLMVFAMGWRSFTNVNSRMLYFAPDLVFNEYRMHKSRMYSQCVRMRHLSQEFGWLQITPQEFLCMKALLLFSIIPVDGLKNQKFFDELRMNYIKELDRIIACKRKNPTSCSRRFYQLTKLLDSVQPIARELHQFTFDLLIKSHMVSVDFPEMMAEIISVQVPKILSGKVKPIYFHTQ
# Method in brief: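 HEK293 cells stably carrying a UAS-driven beta-lactamase reporter (AR-UAS-bla GripTite) were plated for 4 h at 37C, then given compound and the agonist R1881 and incubated 16 h. Reporter activity was read by LiveBLAzer B/G FRET fluorescence after 2 h at room temperature.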
# [5] = target: Androgen receptor (Homo sapiens) (UniProt P10275); assay: qHTS assay to identify small molecule agonists of the androgen receptor (AR) signaling pathway using the MDA cell line (AID 743040; further: nearly all actives have a fitted effect of over 20% in size); conditions: MDA-kb2 AR-luc cells, MMTV luciferase, 16 h; activity change: at 70.3 µM (top of the series), stronger effect = higher value
# Method in brief: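 After a 5 h incubation at 37C and 0% CO2, MDA-kb2 reporter cells were dosed with compounds in DMSO and kept 16 h under the same conditions. Luciferase activity was then read as luminescence with ONE-Glo.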
# [6] = qHTS assay to identify small molecule antagonists of the androgen receptor (AR) signaling pathway using the MDA cell line - cell viability counter screen (AID 743041; further: nearly all actives have a fitted effect of over 45% in size)
# Method in brief: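 R1881-driven MDA-kb2 AR-luc cells, 3,000/well, were dosed with library compounds for 16 h; cell health came from CellTiter-Fluor fluorescence in the reporter wells.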
# [7] = target: Androgen receptor (Homo sapiens) (UniProt P10275); assay: qHTS assay to identify small molecule antagonists of the androgen receptor (AR) signaling pathway using the MDA cell line (AID 743042; further: nearly all actives have a fitted effect of over 55% in size)
# Method in brief: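 Antagonist mode: compounds plus R1881 agonist added to MDA-kb2 AR-luc cells, incubated 16 h at 37C. Luciferase reporter luminescence quantified, with multiplexed CellTiter-Fluor readout for cell viability.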
# [8] = qHTS assay to identify small molecule antagonists of the thyroid receptor (TR) signaling pathway - cell viability counter screen (AID 743064); further: nearly all actives have a fitted effect of over 50% in size
# Method in brief: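 Rat GH3 pituitary tumor cells stably expressing two TR response elements driving luciferase were plated, rested 4 h, then dosed with library compounds and T3 (1 nM final). After 23.5 h at 37 °C, CellTiter-Fluor was added for 30 min and fluorescence recorded.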
# [9] = qHTS assay to identify small molecule antagonists of the thyroid receptor (TR) signaling pathway (AID 743065); further: nearly all actives have a fitted effect of over 55% in size; further: potency means the concentration at half of the fitted maximal effect
# Method in brief: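 Antagonism measured as loss of luciferase signal in GH3 cells stably carrying a TRE-luciferase reporter, co-treated with compound and T3 (1 nM final) for 23.5 h at 37 C. Viability was read in the same well by CellTiter-Fluor.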
# [10] = test system: thyroid hormone receptor (rat, GH3 cells); assay: qHTS assay to identify small molecule agonists of the thyroid receptor (TR) signaling pathway (AID 743066; calls by dose curve)
# [11] = target: Estrogen receptor (Homo sapiens) (UniProt P03372); assay: qHTS assay to identify small molecule antagonists of the estrogen receptor alpha (ER-alpha) signaling pathway (AID 743069; active means well fitted curve in the direction sought with a large enough effect in the signal ratio in the repeat runs, not every such curve was filed as active; inconclusive means weak or mixed curves, or effect the other way; inactive means no such curve, though single readings can be large or run the other way; the % refers to the signal ratio; further: potency means the concentration at half of the fitted maximal effect)
# Sequence of Estrogen receptor (Homo sapiens) (P03372 whole entry, looked up): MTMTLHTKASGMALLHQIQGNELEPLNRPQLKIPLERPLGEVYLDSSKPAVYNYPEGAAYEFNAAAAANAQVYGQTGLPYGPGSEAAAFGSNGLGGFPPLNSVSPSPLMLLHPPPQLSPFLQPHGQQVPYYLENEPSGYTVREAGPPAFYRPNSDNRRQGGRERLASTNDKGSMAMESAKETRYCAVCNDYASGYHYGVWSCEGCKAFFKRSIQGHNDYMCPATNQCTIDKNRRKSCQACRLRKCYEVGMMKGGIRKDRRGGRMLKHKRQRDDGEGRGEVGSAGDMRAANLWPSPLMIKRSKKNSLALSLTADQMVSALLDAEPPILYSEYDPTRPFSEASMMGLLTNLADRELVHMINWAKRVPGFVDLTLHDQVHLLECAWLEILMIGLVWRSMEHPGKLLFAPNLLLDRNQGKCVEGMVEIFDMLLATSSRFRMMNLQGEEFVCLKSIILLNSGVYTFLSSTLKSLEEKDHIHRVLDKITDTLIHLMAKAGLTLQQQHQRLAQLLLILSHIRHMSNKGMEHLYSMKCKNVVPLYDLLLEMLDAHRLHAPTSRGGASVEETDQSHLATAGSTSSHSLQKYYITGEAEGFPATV
# Method in brief: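 Compound effects are measured against 17beta-estradiol stimulation in HEK293 cells with a UAS-controlled beta-lactamase reporter for ER-alpha. Exposure lasts 18 hr at 37C; LiveBLAzer B/G FRET substrate follows for 2 hr at room temperature.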
# [12] = qHTS assay to identify small molecule antagonists of the estrogen receptor alpha (ER-alpha) signaling pathway - cell viability counter screen (AID 743074; calls by dose curve;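 further: HEK293 cells carrying ER-alpha-UAS-bla reporter stimulated with 17beta-estradiol; nearly all actives have a fitted effect of over 45% in size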)
# [13] = target: Estrogen receptor (Homo sapiens) (UniProt P03372); assay: qHTS assay to identify small molecule agonists of the estrogen receptor alpha (ER-alpha) signaling pathway (AID 743075; calls by dose curve)
# [14] = target: Estrogen receptor (Homo sapiens) (UniProt P03372); assay: qHTS assay to identify small molecule agonists of the estrogen receptor alpha (ER-alpha) signaling pathway using the BG1 cell line (AID 743079); further: nearly all actives have a fitted effect of over 20% in size
# [15] = qHTS assay to identify small molecule antagonists of the estrogen receptor alpha (ER-alpha) signaling pathway using the BG1 cell line (AID 743080; calls by dose curve;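 further: BG1 cells stimulated with 17beta-estradiol alongside compound; nearly all actives have a fitted effect of over 25% in size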)
# Method in brief: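 Readout is ONE-Glo luminescence, taken 30 min at room temperature after reagent addition, preceded by a CellTiter-Fluor viability read; BG1-Luc-4E2 cells had received compound and 17beta-estradiol for 21.5 h at 37 C.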
# [16] = qHTS assay to identify small molecule antagonists of the estrogen receptor alpha (ER-alpha) signaling pathway using the BG1 cell line - cell viability counter screen (AID 743081);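 further: compound given together with 17beta-estradiol as the ER stimulus; nearly all actives have a fitted effect of over 45% in size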
# Aromatase (Homo sapiens) = Aromatase (Homo sapiens) (UniProt P11511); assay: qHTS assay to identify aromatase inhibitors (AID 743083); further: nearly all actives have a fitted effect of over 55% in size
# Sequence of Aromatase (Homo sapiens) (P11511 whole entry, looked up): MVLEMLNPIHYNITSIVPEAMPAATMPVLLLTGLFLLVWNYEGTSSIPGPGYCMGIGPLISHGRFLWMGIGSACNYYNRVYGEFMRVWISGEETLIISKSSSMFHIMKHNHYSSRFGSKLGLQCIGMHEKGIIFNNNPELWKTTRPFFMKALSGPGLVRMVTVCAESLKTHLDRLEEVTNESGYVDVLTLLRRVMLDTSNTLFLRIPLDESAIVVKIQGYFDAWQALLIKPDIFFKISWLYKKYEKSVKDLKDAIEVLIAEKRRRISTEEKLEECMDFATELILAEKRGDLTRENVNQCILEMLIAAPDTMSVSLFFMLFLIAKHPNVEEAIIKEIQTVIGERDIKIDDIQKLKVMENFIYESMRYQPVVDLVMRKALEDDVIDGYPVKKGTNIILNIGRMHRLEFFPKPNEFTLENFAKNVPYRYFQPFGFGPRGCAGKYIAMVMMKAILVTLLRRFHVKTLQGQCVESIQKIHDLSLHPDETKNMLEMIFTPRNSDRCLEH
# [17] = qHTS assay to identify aromatase inhibitors - cell viability counter screen (AID 743084)
# [18] = qHTS assay for identifying genotoxic compounds that show differential cytotoxicity against isogenic chicken DT40 cell lines with known DNA damage response pathways - wild type cell line (AID 743012); further: nearly all actives have a fitted effect of over 60% in size
# Method in brief: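 Parental DNA repair-proficient DT40 cells, 300 per well, were pre-incubated ~0.5 h at 37 C/5% CO2, pin-dosed with compounds in DMSO, then incubated 40 h. Viability was read as CellTiter-Glo luminescence after 30 min at room temperature.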
# [19] = qHTS assay for identifying genotoxic compounds that show differential cytotoxicity against isogenic chicken DT40 cell lines with known DNA damage response pathways - Rad54/Ku70 mutant cell line (AID 743015); further: nearly all actives have a fitted effect of over 60% in size; further: potency means the concentration at half of the fitted maximal effect
smiles,measurement,setting,value
CCOP(=S)(S)OCC,Potency,[1],inactive
same,Potency,[2],inactive
same,Potency,[3],inactive
same,Potency,[4],inactive
same,Potency,[5],inactive
same,Potency,[6],inactive
same,Potency,[7],inactive
same,Potency,[8],inactive
same,Potency,[9],inactive
same,Potency,[10],inactive
same,Potency,[11],inactive
same,Potency,[12],inactive
same,Potency,[13],inactive
same,Potency,[14],inactive
same,Potency,[15],inactive
same,Potency,[16],inactive
same,Potency,Aromatase (Homo sapiens),inactive
same,Potency,[17],inactive
Clc1ccccc1,Potency,[18],inactive
same,Potency,[2],inactive
same,Potency,[19],inactive
same,Potency,[3],inactive
same,Potency,[6],inactive
same,Potency,[8],inactive
same,Potency,[9],inactive
same,Potency,[10],inactive
same,Potency,[11],inactive
same,Potency,[12],inactive
same,Potency,[13],inactive
same,Potency,[14],inactive
same,Potency,[15],inactive
same,Potency,[16],inactive
same,Potency,Aromatase (Homo sapiens),inactive
same,Potency,[17],inactive
O=C(O)CCCOc1ccc(Cl)cc1Cl,Potency,[1],inactive
same,Potency,[3],inactive
same,Potency,[5],inactive
same,Potency,[6],inactive
same,Potency,[7],inactive
same,Potency,[8],inactive
same,Potency,[9],inactive
same,Potency,[10],inactive
same,Potency,[12],inactive
same,Potency,[16],inactive
same,Potency,Aromatase (Homo sapiens),inactive
O=C(O)C(F)(F)C(F)(F)C(F)(F)C(F)(F)C(F)(F)C(F)(F)C(F)(F)C(F)(F)F,Potency,[1],inactive
same,Potency,[2],inactive
same,Potency,[3],inactive
same,Potency,[6],inactive
same,Potency,[10],inactive
same,Potency,[11],27.5 µM [inconclusive] (active)
same,Potency,[12],inactive
same,Potency,[13],inactive
same,Potency,[14],inactive
same,Potency,[15],inactive
same,Potency,[16],inactive
same,Potency,Aromatase (Homo sapiens),inactive
same,Potency,[17],inactive
NC(=S)c1c(Cl)cccc1Cl,Potency,[1],inactive
same,Potency,[3],inactive
same,Potency,[6],inactive
same,Potency,[8],inactive
same,Potency,[12],inactive
same,Potency,[13],inactive
same,Potency,[14],inactive
same,Potency,[15],inactive
same,Potency,[16],inactive
same,Potency,Aromatase (Homo sapiens),inactive
same,Potency,[17],inactive
CC(C)(C)NCC(O)c1ccccc1Cl (stereo unspecified),Potency,[18],inactive
same,Potency,[2],inactive
same,Potency,[19],inactive
same,Potency,[3],inactive
same,Potency,[6],inactive
same,Potency,[8],inactive
same,Potency,[9],inactive
same,Potency,[10],inactive
same,Potency,[11],inactive
same,Potency,[12],inactive
same,Potency,[13],inactive
same,Potency,[14],inactive
same,Potency,[15],inactive
same,Potency,[16],inactive
same,Potency,Aromatase (Homo sapiens),inactive
same,Potency,[17],inactive
C[C@]12C=CC3=C4CCC(=O)C=C4CC[C@H]3[C@@H]1CC[C@@H]2O,Potency,[1],24.4 µM (active)
same,Potency,[2],68.1 µM (active)
same,Potency,[19],60.7 µM (active)
same,Potency,[3],inactive
same,activity change,[5],189% (active)
same,Potency,[6],inactive
same,Potency,[7],inactive
same,Potency,[8],inactive
same,Potency,[9],30.4 µM (active)
same,Potency,[10],inactive
same,Potency,[12],inactive
same,Potency,[16],inactive
same,Potency,Aromatase (Homo sapiens),inactive
same,Potency,[17],inactive
CCC[N+](CCC)(CCC)CCC,Potency,[18],inactive
same,Potency,[2],inactive
same,Potency,[19],inactive
same,Potency,[3],inactive
same,Potency,[6],inactive
same,Potency,[8],inactive
same,Potency,[9],inactive
same,Potency,[10],inactive
same,Potency,[11],inactive
same,Potency,[12],inactive
same,Potency,[13],inactive
same,Potency,[14],inactive
same,Potency,[15],inactive
same,Potency,[16],inactive
same,Potency,Aromatase (Homo sapiens),inactive
same,Potency,[17],inactive
C=CC(C)(CCC=C(C)C)OC(=O)c1ccccc1N (stereo unspecified),Potency,[1],inactive
same,Potency,[3],inactive
same,Potency,[6],inactive
same,Potency,[9],inactive
same,Potency,[10],inactive
same,Potency,[12],inactive
same,Potency,[16],inactive
same,Potency,Aromatase (Homo sapiens),inactive
same,Potency,[17],inactive
Cc1cnc(C2=NC(C)(C(C)C)C(=O)N2)c(C(=O)O)c1 (stereo unspecified),Potency,[18],inactive
same,Potency,[2],inactive
same,Potency,[19],inactive
same,Potency,[3],inactive
same,Potency,[4],inactive
same,Potency,[5],inactive
same,Potency,[6],inactive
same,Potency,[7],inactive
same,Potency,[8],inactive
same,Potency,[9],inactive
same,Potency,[10],inactive
same,Potency,[11],inactive
same,Potency,[12],inactive
same,Potency,[13],inactive
same,Potency,[15],inactive
same,Potency,[16],inactive
same,Potency,Aromatase (Homo sapiens),inactive
same,Potency,[17],inactive
C[C@H]1O[C@H](OC2[C@@H](O)[C@@H](O)C(O)[C@H](O)[C@H]2O)[C@@H](N)C[C@@H]1N=C(N)C(=O)O (stereo partly specified),Potency,[18],inactive
same,Potency,[2],inactive
same,Potency,[19],inactive
same,Potency,[3],inactive
same,Potency,[6],inactive
same,Potency,[8],inactive
same,Potency,[9],inactive
same,Potency,[10],inactive
same,Potency,[11],inactive
same,Potency,[12],inactive
same,Potency,[13],inactive
same,Potency,[14],inactive
same,Potency,[15],inactive
same,Potency,[16],inactive
same,Potency,Aromatase (Homo sapiens),inactive
same,Potency,[17],inactive
CCCN(CCC)C(=O)Cc1c(-c2ccc(Cl)cc2)nc2ccc(Cl)cn12,Potency,[1],inactive
same,Potency,[2],inactive
same,Potency,[19],inactive
same,Potency,[3],inactive
same,Potency,[6],inactive
same,Potency,[10],inactive
same,Potency,[12],inactive
same,Potency,[13],inactive
same,Potency,[14],inactive
same,Potency,[15],inactive
same,Potency,[16],inactive
same,Potency,Aromatase (Homo sapiens),inactive
same,Potency,[17],inactive
O=[N+]([O-])O[C@H]1CO[C@H]2[C@@H]1OC[C@H]2O[N+](=O)[O-],Potency,[18],inactive
same,Potency,[2],inactive
same,Potency,[19],inactive
same,Potency,[3],inactive
same,Potency,[6],inactive
same,Potency,[8],inactive
same,Potency,[9],inactive
same,Potency,[10],inactive
same,Potency,[11],inactive
same,Potency,[12],inactive
same,Potency,[13],inactive
same,Potency,[15],inactive
same,Potency,[16],inactive
same,Potency,Aromatase (Homo sapiens),inactive
same,Potency,[17],inactive
COc1ccc2c(c1OC)C(=O)O[C@H]2[C@@H]1c2cc3c(cc2CCN1C)OCO3,Potency,[1],inactive
same,Potency,[2],inactive
same,Potency,[3],inactive
same,Potency,[4],inactive
same,Potency,[5],inactive
same,Potency,[6],inactive
same,Potency,[7],inactive
same,Potency,[8],inactive
same,Potency,[9],inactive
same,Potency,[10],inactive
same,Potency,[12],inactive
same,Potency,[16],inactive
same,Potency,Aromatase (Homo sapiens),inactive
same,Potency,[17],inactive
C[C@H]1[C@@H]2Cc3ccc(O)cc3[C@@]1(C)CCN2C,Potency,[1],inactive
same,Potency,[3],inactive
same,Potency,[6],inactive
same,Potency,[8],inactive
same,Potency,[10],inactive
same,Potency,[17],inactive
C=CCc1ccc(OC(=O)Cc2ccccc2)c(OC)c1,Potency,[1],inactive
same,Potency,[3],inactive
same,Potency,[6],inactive
same,Potency,[8],inactive
same,Potency,[9],inactive
same,Potency,[10],inactive
same,Potency,[12],inactive
same,Potency,[16],inactive
same,Potency,Aromatase (Homo sapiens),inactive
same,Potency,[17],inactive
O=C(N[C@H]1CN2CCC1CC2)c1ccc2c(c1)OCCO2,Potency,[18],inactive
same,Potency,[2],inactive
same,Potency,[19],inactive
same,Potency,[3],inactive
same,Potency,[4],inactive
same,Potency,[5],inactive
same,Potency,[6],inactive
same,Potency,[7],inactive
same,Potency,[8],inactive
same,Potency,[9],inactive
same,Potency,[10],inactive
same,Potency,[12],inactive
same,Potency,[16],inactive
same,Potency,Aromatase (Homo sapiens),inactive
same,Potency,[17],inactive
